CYP2C19 act: increases human CYP2C19 enzyme activity; 96,000 tested, under 10 active; activation factor at 5 µM; recombinant CYP2C19, luciferin-H EGE luminescence; active compounds read high; 0 = fully inhibited enzyme, 1 = untreated enzyme; AID 1025;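 active = activation factor of at least 2 at 5 µM in the primary screen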;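 note: 0 = wells with 2.5 mM tranylcypromine and 1 = vehicle-only wells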
CYP2C9 act: CYP2C9 (human) activation. recombinant CYP2C9, luciferin-H conversion, luminescence; active compounds read high; factor 1 = untreated enzyme, 0 = blocked. activation factor at 5 µM. P11712. 96,000 tested, 1.4% active;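 active = activation factor of 2 or more for CYP2C9 at a 5 µM dose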;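 note: 0 = sulfaphenazole-blocked wells and 1 = vehicle-only wells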
CYP2C19 inhib: blocks human cytochrome P450 2C19; P33261; CYP2C19 Supersomes, luciferin-H EGE luminescence, 30 min; inhibition, % at 5 µM; 96,000 tested, 21% active; AID 778;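 active = CYP2C19 inhibition above a set limit at 5 µM in the primary screen, cut at about 50% in these data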;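 note: plate controls were negative control wells for no effect and 2.5 mM tranylcypromine positive control for full effect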
PLK1 inh: inhibitors of human PLK1 kinase; 97,000 tested, 0.53% active; P53350; inhibition, % at 10 µM; recombinant PLK1 kinase, TR-FRET peptide phosphorylation;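 active = inhibition of 50% or more in the single-concentration screen; inactive = inhibition below 50%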;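 note: 0% = DMSO max control and 100% = H-89 dihydrochloride min control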
Target sequence (P53350 whole entry, looked up): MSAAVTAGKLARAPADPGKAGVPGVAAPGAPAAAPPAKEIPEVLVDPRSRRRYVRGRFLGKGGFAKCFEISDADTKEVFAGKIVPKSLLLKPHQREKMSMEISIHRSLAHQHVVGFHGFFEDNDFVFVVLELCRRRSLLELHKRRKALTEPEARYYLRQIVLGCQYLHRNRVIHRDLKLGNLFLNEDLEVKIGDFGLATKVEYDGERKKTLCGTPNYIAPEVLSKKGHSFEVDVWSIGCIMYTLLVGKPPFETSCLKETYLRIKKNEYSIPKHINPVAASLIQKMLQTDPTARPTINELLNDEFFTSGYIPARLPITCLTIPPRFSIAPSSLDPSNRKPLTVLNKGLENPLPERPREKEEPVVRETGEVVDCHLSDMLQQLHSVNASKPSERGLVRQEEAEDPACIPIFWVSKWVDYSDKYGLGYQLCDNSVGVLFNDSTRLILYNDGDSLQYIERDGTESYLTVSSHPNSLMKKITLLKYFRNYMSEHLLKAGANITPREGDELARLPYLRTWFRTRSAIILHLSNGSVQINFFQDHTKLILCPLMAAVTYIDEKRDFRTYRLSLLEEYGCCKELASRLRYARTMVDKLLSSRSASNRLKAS
CYP2C9 inh: inhibitors of human CYP2C9; P11712; CYP2C9 Supersomes, luciferin-H conversion, luminescence; inhibition, % at 5 µM; 96,000 tested, 20% active; AID 777;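 active = blocking of liver enzyme CYP2C9 beyond about 50% at 5 µM, limit read from the data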
PLK1 PBD inh: blocks phosphopeptide binding to human Plk1 polo box domain. P53350. Plk1 PBD phosphopeptide binding, fluorescence polarization. inhibition, %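 (tested at about 20 µM)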. 97,000 tested, 0.13% active; in the data active = inhibition above about 34%, passing the limit was not always enough
Numbers without * were called inactive. In the library only some 28% were active in any assay of this set; here they are far more common.

Screening Cc1ccc(S(=O)(=O)c2c(C)nn(C(C)(C)C)c2OC(=O)c2ccco2)cc1 returned CYP2C19 act 0, CYP2C9 act 0.1, CYP2C19 inhib 99*, PLK1 inh 8, CYP2C9 inh 86* and PLK1 PBD inh 3.
For O=c1c2ccccc2oc2nc(-c3ccco3)n(Cc3ccccc3)c(=O)c12 the results were CYP2C19 act 0.9, CYP2C9 act 1, CYP2C19 inhib 7, PLK1 inh -10, CYP2C9 inh 5 and PLK1 PBD inh -12.
O=S1(=O)CC(N2CCCCC2)C(N2CCCCC2)C1 (stereo not given) was read as CYP2C19 act 1, CYP2C9 act 1, CYP2C19 inhib 0, PLK1 inh -3, CYP2C9 inh 4 and PLK1 PBD inh 1.
For CCCCN1c2ccccc2N(CCCO)c2cc(C)nnc21 the results were CYP2C19 act 0.7, CYP2C9 act 0.4, CYP2C19 inhib 27, PLK1 inh -9, CYP2C9 inh 65* and PLK1 PBD inh 3.
`Cc1ccc2cc(C#N)c(N3CCCC3)nc2c1C` gave CYP2C19 act 0.8, CYP2C9 act 0.9, CYP2C19 inhib 17, PLK1 inh -13, CYP2C9 inh 11 and PLK1 PBD inh -1.
Screening CC(C)C(NC(=O)C1CCCCC1)C(=O)NC1CCN(Cc2ccccc2)CC1 (stereo not given) returned CYP2C19 act 1, CYP2C9 act 1.1, CYP2C19 inhib 0, PLK1 inh -6, CYP2C9 inh -6 and PLK1 PBD inh 8.
CCOC(=O)C1=C(C)Nc2nnnn2C1c1ccc(OC)c(Br)c1 (stereo not given) was read as CYP2C19 act 0.6, CYP2C9 act 0.3, CYP2C19 inhib 40, PLK1 inh -6, CYP2C9 inh 67* and PLK1 PBD inh 4.
Screening O=C(O)C1CC=CCC1C(=O)Nc1ccc2c(c1)OCCO2 (stereo not given) returned PLK1 inh -4 and PLK1 PBD inh 10.
For COC(=O)c1c(CSc2ccc(Cl)cc2)noc1C(=O)NCc1ccco1 the results were CYP2C19 act 1, CYP2C9 act 0.9, CYP2C19 inhib 0, PLK1 inh -7, CYP2C9 inh 9 and PLK1 PBD inh 23.
For COc1ccc(C(=O)Nc2cc(OC)ccc2OC)cc1 the results were CYP2C19 act 0.3, CYP2C9 act 1.2, CYP2C19 inhib 71*, PLK1 inh -11, CYP2C9 inh -20 and PLK1 PBD inh -4.
Screening CCc1nnc(NC(=O)c2ccc(S(=O)(=O)NCC(C)C)cc2)s1 returned CYP2C19 act 1, CYP2C9 act 1, CYP2C19 inhib -2, PLK1 inh -10, CYP2C9 inh -5 and PLK1 PBD inh -15.
For COc1cccc(NC(=O)c2oc3ccccc3c2NC(=O)C2CC2)c1 the results were CYP2C19 act 0.8, CYP2C9 act 0.7, CYP2C19 inhib 23, PLK1 inh -3, CYP2C9 inh 29 and PLK1 PBD inh -27.
`Brc1ccccc1C1=Nn2c(nnc2-c2ccccc2)SC1` gave CYP2C19 act 0.1, CYP2C9 act 0.4, CYP2C19 inhib 90*, PLK1 inh -11, CYP2C9 inh 62* and PLK1 PBD inh 3.
For CN(C)C(=O)c1c(NC(=O)c2ccco2)sc2c1CCCCC2 the results were PLK1 inh -7 and PLK1 PBD inh -4.
Screening CC(=O)Nc1ccc2c(c1)C(=O)N(C1CCCCC1)C2=O returned CYP2C19 act 1.1, CYP2C9 act 0.9, CYP2C19 inhib -7, PLK1 inh -2, CYP2C9 inh 14 and PLK1 PBD inh -2.
Screening CN1c2ccsc2C(O)=C(C(=O)Nc2ccccc2)S1(=O)=O returned CYP2C19 act 1.2, CYP2C9 act 0.3, CYP2C19 inhib -16, PLK1 inh -6, CYP2C9 inh 73* and PLK1 PBD inh 12.
Screening CC(C(=O)c1ccccc1)n1cnc2ccccc2c1=O (stereo not given) returned CYP2C19 act 0.7, CYP2C9 act 0.6, CYP2C19 inhib 35, PLK1 inh 1, CYP2C9 inh 38 and PLK1 PBD inh 6.
Screening Cn1cnc2cc(NC(=O)c3ccc(Cl)cc3)ccc21 returned PLK1 inh -14 and PLK1 PBD inh 4.
`COC(=O)c1ccccc1NC(=O)C1CCN(C(=O)c2cc(OC)c(OC)c(OC)c2)CC1` gave CYP2C19 act 0.8, CYP2C9 act 0.1, CYP2C19 inhib 18, PLK1 inh -12, CYP2C9 inh 91* and PLK1 PBD inh -2.
For Nc1cccc(-c2nc3ccc(N)cc3s2)c1 the results were CYP2C19 act 0.2, CYP2C9 act 0.4, CYP2C19 inhib 80*, PLK1 inh 0, CYP2C9 inh 58* and PLK1 PBD inh -10.
Screening COc1cc(Cl)c(C)cc1NC(=O)CSc1nnc(-c2ccccn2)n1Cc1ccco1 returned CYP2C19 act 0.8, CYP2C9 act 0.5, CYP2C19 inhib 16, PLK1 inh -11, CYP2C9 inh 50* and PLK1 PBD inh 19.
For O=C(Nc1nc(-c2cccs2)cs1)c1ccc(S(=O)(=O)N2CCCC2)cc1 the results were CYP2C19 act 0.6, CYP2C9 act 0.4, CYP2C19 inhib 43, PLK1 inh 2, CYP2C9 inh 57* and PLK1 PBD inh 11.
`CCN(c1nc(C)cc(OC)n1)S(=O)(=O)c1ccccc1` gave CYP2C19 act 0.2, CYP2C9 act 0.8, CYP2C19 inhib 76*, PLK1 inh -17, CYP2C9 inh 20 and PLK1 PBD inh 15.
Screening CC(C)N(Cc1nc(-c2ccccc2)no1)C(=O)COc1ccccc1 returned CYP2C19 act 0.1, CYP2C9 act 0.4, CYP2C19 inhib 89*, PLK1 inh -15, CYP2C9 inh 64* and PLK1 PBD inh 3.
Screening CC1=CC(=O)C(C(C)C)=C/C1=N/OC(=O)c1cccc([N+](=O)[O-])c1 returned CYP2C19 act 0.8, CYP2C9 act 0.5, CYP2C19 inhib 16, PLK1 inh 4, CYP2C9 inh 53* and PLK1 PBD inh 13.
O=c1[nH]c2c(s1)C(c1ccco1)C1C3CCC(C3)C1S2 (stereo not given) was read as CYP2C19 act 0.2, CYP2C9 act 0.6, CYP2C19 inhib 83*, PLK1 inh -8, CYP2C9 inh 38 and PLK1 PBD inh -3.
Screening COCCCNC(=O)c1c(N)n(/N=C/c2ccccn2)c2nc3ccccc3nc12 returned CYP2C19 act 0.5, CYP2C9 act 0.5, CYP2C19 inhib 47, PLK1 inh -15, CYP2C9 inh 52* and PLK1 PBD inh 2.
CCOC(=O)c1cc2sccc2n1CC(=O)Nc1ccc(OC)cc1OC was read as CYP2C19 act 0, CYP2C9 act 0.3, CYP2C19 inhib 99*, PLK1 inh -20, CYP2C9 inh 68* and PLK1 PBD inh 0.

Assay outcomes as filed in PubChem.
